From PubChem
Shown are actives, neighbours in structure and some others; about 9.2% of the full set was active somewhere.
SMN2 splice up: qHTS Assay for Enhancers of SMN2 Splice Variant Expression; HEK293 SMN2-luciferase splicing reporter, luminescence, 30-36 h; Potency, µM (doses to about 46.1 µM), for inactives: at the highest dose activity change, positive = activation, most hits filed as activators; AID 1458, 2008; actives 2.8% (n = 210,000); note: % of control where 0% means no effect; nearly all actives have a fitted effect of over 55% in size
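HEK293 cells carry an SMN2 […]–luciferase reporter in which exon 7 inclusion puts luciferase in frame. Cells were plated 10-12 h before compound addition, then incubated 30-36 h at 37C. ONE-Glo luminescence was read; sodium butyrate at 4.5 mM final served as control.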
ELG1 genotox: qHTS screen for small molecules that induce genotoxicity in human embryonic kidney (HEK293T) cells expressing luciferase-tagged ELG1 | HEK293T ELG1-luciferase reporter, luminescence, 16 h | Potency, µM (series often up to 46 µM), inactives show at the highest dose activity change, positive = activation, hits mostly activators | actives 1.3% (n = 330,000) | AID 504466, 2011; note: % of control where 0% means no effect; nearly all actives have a fitted effect of over 60% in size
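HEK293T cells expressing luciferase-tagged ELG1 were exposed to compound or DMSO vehicle for 16 hr at 37 °C and 5% CO2. Luciferase activity was then measured with ONE-Glo after 30 min at room temperature.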
NPC1 prom act: qHTS Assay for NPC1 Promoter Activators; Huh7 NPC1 promoter luciferase reporter, 24 h; Potency, µM (highest dose often 9.22 µM), without a hit: top-dose activation, hits mostly activators; actives 2.4% (n = 320,000); AID 485313, 2010; note: % of control where 0% means no effect; nearly all actives have a fitted effect of over 60% in size
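Stable NPC1-promoter luciferase Huh7 line; cpd (DMSO) 24 h, 37 °C, 5% CO2; Amplite luciferase reagent 10 min RT; luminescence readout. qHTS format.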
FLuc counter: qHTS profiling assay for firefly luciferase inhibitor/activator using purifed enzyme and Km concentrations of substrates (counterscreen for miR-21 project); actives 6.9% (n = 360,000); Potency, µM (highest dose often 57.5 µM), for the others: at the top dose activity change, negative = inhibition, usual class: inhibitors; Luciferin 4-monooxygenase (Photinus pyralis), P08659; purified FLuc, Km substrates, luminescence inhibition;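 note: plate controls were vehicle for no effect and reference inhibitor for full effect; nearly all actives have a fitted effect of over 55% in size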
Target sequence (P08659 whole entry, looked up): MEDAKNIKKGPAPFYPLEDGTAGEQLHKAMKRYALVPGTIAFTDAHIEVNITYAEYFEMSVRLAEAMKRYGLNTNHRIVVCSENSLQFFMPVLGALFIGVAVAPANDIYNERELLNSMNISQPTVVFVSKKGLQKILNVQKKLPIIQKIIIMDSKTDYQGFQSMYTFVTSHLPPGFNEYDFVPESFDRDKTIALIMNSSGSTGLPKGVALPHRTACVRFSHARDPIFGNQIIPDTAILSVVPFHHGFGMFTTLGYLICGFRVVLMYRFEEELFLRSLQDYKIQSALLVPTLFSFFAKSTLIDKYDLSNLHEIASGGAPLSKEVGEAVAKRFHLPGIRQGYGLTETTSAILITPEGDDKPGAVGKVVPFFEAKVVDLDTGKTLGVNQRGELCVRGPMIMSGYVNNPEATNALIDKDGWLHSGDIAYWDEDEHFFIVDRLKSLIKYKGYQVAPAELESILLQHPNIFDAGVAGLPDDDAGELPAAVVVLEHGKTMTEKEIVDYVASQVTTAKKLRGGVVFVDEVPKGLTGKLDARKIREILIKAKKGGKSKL
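Biochemical qHTS of compounds, final roughly 60 µM downward over six points, against 10 nM purified firefly luciferase using Km concentrations of substrates (10 uM D-luciferin, 10 uM ATP) in Tris acetate pH 7.5 buffer; luminescence output.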
Rab9 prom act: qHTS Assay for Rab9 Promoter Activators; actives 2.8% (n = 320,000); Potency, µM (titrated, usually from 9.22 µM), without a hit: at the top dose activation, negative = inhibition, hits mostly activators; AID 485297, 2010; Huh7 Rab9 promoter-luciferase reporter, luminescence, 24 h; note: % of control where 0% means no effect; nearly all actives have a fitted effect of over 60% in size
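Measured in stably transfected Huh7 cells bearing a Rab9 promoter–luciferase construct: 24 h compound treatment at 37 °C, followed by luminescence detection.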
ELG1 repair inh: qHTS screen for small molecules that inhibit ELG1-dependent DNA repair in human embryonic kidney (HEK293T) cells expressing luciferase-tagged ELG1 | HEK293T ELG1-luciferase reporter, luminescence, 16 h; DNA damage induced by 5-fluorouridine | Potency, µM (titrated, usually from 46.1 µM), inactives show top-dose activity change, negative = inhibition, hits mostly inhibitors | actives 2.3% (n = 330,000) | AID 504467, 2011; note: % is set by controls: 0 for no effect and ±100 for the full control effect; nearly all actives have a fitted effect of over 55% in size
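Step one: seed 2,000 cells per well. Step two: pin-transfer compound or DMSO alongside 5-fluorouridine. Step three: incubate 16 hr, 37 °C, 5% CO2. Step four: add ONE-Glo, wait 30 min, read luminescence.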
* hit, by the source's call; ? = inconclusive; / = no result shown; [ ] = another dose, or the depositor's remark. Calls come from the whole dose curve; as a rule, active = well fitted curve in the direction sought with a large enough effect; inconclusive = small, poorly fitted or top-dose-only effect, or another doubt; inactive = no such curve, though single readings can be large; an effect the other way counts as inactive or inconclusive. Potency is the fitted concentration of half-maximal effect.

SMILES	SMN2 splice up	ELG1 genotox	NPC1 prom act	FLuc counter	Rab9 prom act	ELG1 repair inh
O=[N+]([O-])c1nn(-c2ccc3c(c2)OCCO3)n(O)c1=NCc1ccc(F)cc1	3.98µM*	?	?	4.26µM*	3.55µM*	?
CCOc1c(OC(C)=O)ccc(/C=C/c2ccc3cccc(OC)c3n2)c1[N+](=O)[O-]	?	-0.3%	?	6.01µM*	13.5%	-14.0%
c1ccc(CSc2nnc(Cc3ccccc3)o2)cc1	?	?	18.9%	23.9µM*	?	?
CC(C)(C)C(=O)NCCCc1nc2ccccc2n1CCCOc1ccc(Cl)cc1	-36.6%	-18.3%	-0.9%	0.9%	-7.5%	23.1µM*
Cc1ccc2c(=O)c(C(=O)c3ccc(F)cc3)cn(CC(=O)NCCc3ccccc3)c2n1	/	/	/	3.5%	/	/
Cc1c(C(=O)N2CCC(C)CC2)c(S(=O)(=O)NCc2ccc(Cl)cc2)c(C)n1C	/	/	/	4.5%	/	/
c1ccc2c(-c3csc(-c4ccncc4)n3)c[nH]c2c1	12.6µM*	?	1.0%	7.57µM*	?	?
c1nc(Nc2ccc(N3CCOCC3)cc2)c2ccsc2n1	/	15.7%	3.16µM*	16.9µM*	?	?
C/C(=N\NC(=O)c1ccc(O)cc1)c1ccc2c(c1)OCCO2	/	?	22.0%	13.5µM*	28.0%	?
COc1ccccc1N(CC(=O)NCCc1ccccc1)C(=O)CCC(=O)Nc1cc(C)ccn1	/	-28.0%	-0.2%	-0.2%	-5.2%	-3.8%
O=C(CSc1nnc(-c2ccccc2Cl)o1)N1CCCCC1	15.8µM*	4.61µM*	?	15.1µM*	?	?
Cc1ccc(NC(=O)N2CCc3ccccc32)cc1C	1.41µM*	0.651µM*	0.501µM*	0.675µM*	0.316µM*	?
CCN(CC)c1ccc(C(=O)NNC(=O)CCl)cc1	26.4%	6.5%	-14.1%	-13.5%	-10.1%	13.3%
COc1cc(/C=C/c2nc3ccc([N+](=O)[O-])cc3s2)ccc1OCC(=O)O	/	-2.7%	-2.4%	2.69µM*	-6.2%	-7.4%
COc1ccc(C(=O)N2CCN(C(=O)COc3ccc(Br)cc3)CC2)cc1OC	5.4%	/	/	16.9µM*	/	/
C[C@@H](O)C#C[Si](C)(C)c1ccccc1	5.9%	/	/	/	/	/
COc1ccc(CCn2cc3c(c2-c2ccccc2Br)c(=O)n(C)c(=O)n3C)cc1OC	-1.2%	/	/	-8.5%	/	/
COc1ccc2nc(SCC(=O)N3CCCCC3)c(C#N)cc2c1	/	0.7%	-2.2%	-1.6%	-2.7%	-2.0%
CC1/C(=N/O)CC(c2ccccc2)NC1c1ccccc1 (stereo not drawn)	-20.1%	-6.1%	0.9%	1.0%	-1.4%	-3.1%
CC(=O)Nc1cccc(/C(C)=N\NC(=O)c2ccc(Cn3nc([N+](=O)[O-])c(Cl)c3C)o2)c1	9.6%	-4.2%	1.0%	-16.9%	-2.5%	?
CCSC1=C(C#N)C2(CCCCC2)C(C#N)=C(N)N1	-13.0%	-1.5%	-4.6%	6.01µM*	12.6%	0.9%
O=C(O)c1c(-c2c3ccc(=O)cc-3oc3cc(O)ccc23)cc2ccccc2c1-c1ccccc1	2.3%[9.22 µM]	/	/	/	/	/
COc1ccc(C(=O)NCCn2cc(SCC(N)=O)c3ccccc32)cc1	/	3.7%	11.7%	15.1µM*	22.3%	?
COC(=O)c1c(-c2ccccc2)csc1N1C(=O)Nc2ccccc2N1O	?	?	?	4.78µM*	2.82µM*	?
CC(=O)c1ccc(NC(=O)Cn2cc3c(n2)CCCC3)cc1	1.7%	/	/	-6.4%	/	/
SMILES	SMN2 splice up	ELG1 genotox	NPC1 prom act	FLuc counter	Rab9 prom act	ELG1 repair inh
COc1ccccc1-c1nc(COc2ccc(Cl)cc2Cl)no1	/	?	3.55µM*	8.49µM*	3.98µM*	?
CCCCCC(=O)Nc1nc(C)c(-c2csc(Nc3ccc(Cl)cc3)n2)s1	-24.1%	0.2%	-0.3%	?	-8.6%	?
Cc1cc(C)n(C(=O)CNC(=O)/C=C/c2ccccc2)n1	/	-1.9%	-2.1%	-2.6%	-5.8%	-1.2%
Cc1nn(C)c(=O)n1-c1ccc(OCc2ccccc2)cc1	11.2µM*	16.3%	?	?	?	?
CCc1cc(C(=O)NNC(=S)NCc2ccccc2)cs1	-15.2%	0.9%	-2.9%	-12.9%	-0.3%	17.9%
Cc1ccc(N(C)S(=O)(=O)c2cccc(C(=O)Nc3nc4ccccc4[nH]3)c2)cc1	-57.0%	-5.2%	8.4%	-17.7%	-3.7%	23.1µM*
O=c1[nH]c(=O)n(C2OC(CO)C(O)C2O)cc1Br (stereo not drawn)	/	-1.5%	0.9%	0.1%	1.3%	-3.7%
C/C(=N\Nc1cc(C)nc(NCc2ccccc2)n1)c1ccc([N+](=O)[O-])cc1	/	-2.3%	-8.2%	0.1%	-8.4%	?
Cc1ccc(NC(=O)c2ccc(CSc3nnc(-c4ccncc4)n3C)cc2)cc1	26.9%	17.7%	16.8%	1.9µM*	28.6%	13.7%
Brc1ccc2ncnc(Nc3ccc(N4CCOCC4)cc3)c2c1	-23.1%	-10.6%	27.4%	?	2.4%	6.51µM*
C#Cc1ccc([C@@H]2C=C(C(=O)N3CCOCC3)O[C@H](OCCCCO)C2)cc1	/	8.8%	-3.3%	3.6%	1.1%	12.7%
COc1ccc(/C=N/NC(=O)c2ccc(C)cc2)cc1CN1CCN(c2ccc(F)cc2)CC1	-3.9%	1.3%	2.1%	-2.4%	-5.5%	?
CC1CCN(c2nc3ccc(C(=O)NCCCN4CCCCC4)cc3s2)CC1	/	?	?	?	-40.2%	?
CCn1c2ccccc2c2cc(NC(=O)c3cccc(OC)c3OC)ccc21	-14.8%	-0.4%	0.9%	?	9.9%	14.6µM*
CC(C)c1ccc(N(CC(=O)O)S(=O)(=O)c2ccc3[nH]c(=O)c(=O)[nH]c3c2)cc1	/	/	/	1.1%	/	/
Cc1ccc(S(=O)(=O)C2(S(=O)(=O)c3ccc(C)cc3)CC2)cc1	/	-9.2%	-6.6%	0.7%	11.5%	23.1µM*
CC1CN(S(=O)(=O)c2csc(C(=O)Nc3ccccc3)c2)CC(C)O1 (stereo not drawn)	/	-1.1%	-5.3%	0.2%	-12.2%	-10.3%
O=c1c(-c2nc3ccccc3s2)cccn1Cc1ccccc1	?	7.31µM*	1.78µM*	2.69µM*	2.24µM*	?
